proKLK7 act: proKLK7 (human) activation, primary screen; purified proKLK7, EDANS-DABCYL substrate fluorescence; 100% is mature enzyme control, 0% vehicle; activation, % at 7 µM; 370,000 compounds, 0.9% hits; P49862;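 active = activation above the mean of all tested compounds plus 3 SD, computed per campaign excluding outliers beyond control limits, cut at about 13% in these data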
ADAM17 inh: ADAM17 inhibition, QFRET primary screen; P78536; recombinant ADAM17, EDANS/DABCYL FRET peptide cleavage; AID 720648; 370,000 compounds, 0.83% hits; inhibition, % at 6.95 µM;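 active = inhibition above the mean of compounds lying between control limits plus 3 SD, set per campaign, cut at about 8.5% in these data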;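 note: 0% = DMSO-only wells as the low control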
NRP1-CendR mod: modulators of CendR peptide binding to human neuropilin-1. inhibition, % at 25 µM. 360,000 compounds, 0.85% hits. O14786. AID 602438. FAM-RPARPAR peptide binding to NRP-1, fluorescence polarization;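 active = inhibition or corrected inhibition above about 18%, plus a signal ratio from 0.5 to 1.5, limit read from the data, passing the limit was not always enough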
Target sequence (O14786 whole entry, looked up): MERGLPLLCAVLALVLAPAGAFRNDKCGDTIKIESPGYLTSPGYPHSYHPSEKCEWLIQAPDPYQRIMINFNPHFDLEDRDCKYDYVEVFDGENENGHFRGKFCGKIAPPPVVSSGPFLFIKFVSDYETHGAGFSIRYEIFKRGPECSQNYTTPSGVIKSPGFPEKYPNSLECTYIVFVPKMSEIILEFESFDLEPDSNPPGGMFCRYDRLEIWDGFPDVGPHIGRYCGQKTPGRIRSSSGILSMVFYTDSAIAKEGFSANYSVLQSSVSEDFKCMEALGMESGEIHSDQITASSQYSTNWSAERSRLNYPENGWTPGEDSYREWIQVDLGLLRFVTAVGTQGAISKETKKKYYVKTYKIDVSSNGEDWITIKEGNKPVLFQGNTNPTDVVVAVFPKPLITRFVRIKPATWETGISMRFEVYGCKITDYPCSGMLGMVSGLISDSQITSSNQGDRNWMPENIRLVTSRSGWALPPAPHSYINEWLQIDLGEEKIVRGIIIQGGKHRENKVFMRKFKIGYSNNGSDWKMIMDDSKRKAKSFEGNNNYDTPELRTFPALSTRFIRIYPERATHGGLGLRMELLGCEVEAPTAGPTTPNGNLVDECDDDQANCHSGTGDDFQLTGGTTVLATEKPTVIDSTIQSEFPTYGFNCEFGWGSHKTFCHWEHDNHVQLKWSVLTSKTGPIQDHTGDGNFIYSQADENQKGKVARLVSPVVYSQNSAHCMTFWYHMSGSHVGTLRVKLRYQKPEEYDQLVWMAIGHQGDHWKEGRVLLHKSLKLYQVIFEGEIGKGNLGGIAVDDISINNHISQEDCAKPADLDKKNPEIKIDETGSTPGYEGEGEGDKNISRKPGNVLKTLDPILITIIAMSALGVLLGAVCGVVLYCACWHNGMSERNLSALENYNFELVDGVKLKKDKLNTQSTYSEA
HGIII-sPLA2 inh: Blocks human group III sPLA2 activity. AID 743126. QFRET BODIPY PC-A2 liposome hydrolysis, fluorescence. Q9NZ20. 370,000 compounds, 0.56% hits. inhibition, % at 12.2 µM;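 active = inhibition above mean plus 3 SD of compounds lying within the high and low control bounds, cut at about 19% in these data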;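 note: 0% = median of test compound wells and 100% = no enzyme DMSO wells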
ADAM10 inh: inhibits human ADAM10 | recombinant ADAM10, EDANS/DABCYL FRET peptide cleavage, 3 h | inhibition, % at 7 µM | O14672 | 370,000 compounds, 0.62% hits;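 active = inhibition above a per-campaign cutoff equal to the mean of compounds falling between control-based bounds plus 3 SD, cut at about 20% in these data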;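 note: 0% = DMSO wells while the 100% control is not disclosed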
ADAM10 counter: inhibits human ADAM10 in ADAM17 exosite counter-screen; AID 743256; recombinant ADAM10, EDANS/DABCYL FRET peptide cleavage, 3 h; inhibition, % at 6.95 µM; shares compounds with ADAM17 inh; 2,900 compounds, 47% hits;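 active = mean inhibition over the triplicate runs exceeds the activity threshold set in the earlier primary screen, cut at about 20% in these data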;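 note: 0% = DMSO wells and 100% = marimastat wells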
ADAM17 confirm: human ADAM17 inhibition, confirmation; shares compounds with ADAM17 inh; recombinant ADAM17, EDANS/DABCYL QFRET peptide cleavage; 2,900 compounds, 65% hits; AID 743257; inhibition, % at 6.95 µM;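 active = mean inhibition across replicates above the hit cutoff set in the primary screen, cut at about 8.5% in these data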;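 note: 0% = DMSO wells and 100% = marimastat wells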
* = called active by the depositor. An excerpt weighted towards active compounds, which were near 3.4% of everything screened.

What do the screens show for `C=CCN1C(=O)[C@@H](CC(=O)N2CCN(C(=O)c3ccco3)CC2)[C@]2(C(=O)OCC)CCCCC/C=C/12`?
proKLK7 act: 1; ADAM17 inh: 2; HGIII-sPLA2 inh: -2; ADAM10 inh: -1

Results for CCOC(=O)[C@H]1[C@H]2COc3ccc(C)cc3[C@@H]2N2C(=O)c3cc(Br)ccc3NC(=O)[C@@]12C ?
proKLK7 act: 0; ADAM17 inh: 9.5*; NRP1-CendR mod: 13; HGIII-sPLA2 inh: 1; ADAM10 inh: 10; ADAM10 counter: 49*; ADAM17 confirm: 17*

How did Cc1ccc(C2Oc3ccccc3C3=C2C(c2cccs2)n2ncnc2N3)cc1 (centres undefined) do in these assays?
proKLK7 act: -9; ADAM17 inh: -35; NRP1-CendR mod: -1; HGIII-sPLA2 inh: -1; ADAM10 inh: -139

What do the screens show for `O=C(NC1CCCC1)C1(C(=O)C2CC2)CC(c2ccccn2)=NO1` (centres undefined)?
proKLK7 act: 1; ADAM17 inh: 1; HGIII-sPLA2 inh: 1; ADAM10 inh: 2

What do the screens show for `O=C(CC1CCCC1)N[C@@H](Cc1cccnc1)C(=O)N1CCC[C@H]1C(=O)NCCc1ccccc1Cl`?
proKLK7 act: 0; ADAM17 inh: -7; HGIII-sPLA2 inh: 7; ADAM10 inh: -7

Results for Cc1cc(N2CCN(C(=O)Oc3ccc(-c4ccccc4)cn3)CC2)c2ccccc2n1 ?
proKLK7 act: 1; ADAM17 inh: 10*; HGIII-sPLA2 inh: -17; ADAM10 inh: -103; ADAM10 counter: 20; ADAM17 confirm: 15*

What do the screens show for `CCOC(=O)c1ccc(NS(=O)(=O)c2cnc[nH]2)cc1`?
proKLK7 act: -1; ADAM17 inh: 9.3*; NRP1-CendR mod: 10; HGIII-sPLA2 inh: -26; ADAM10 inh: -10; ADAM10 counter: -4; ADAM17 confirm: -3

Results for CCCC1CCC2(CC1)CCC2OC(=S)NCc1cccc(OC)c1 (centres undefined) ?
ADAM17 inh: -1; HGIII-sPLA2 inh: -13; ADAM10 inh: 3

How did OC(c1ccccc1)(c1ccccc1)C1CCN(CCCNc2ccc(C(F)(F)F)cc2)CC1 do in these assays?
proKLK7 act: 1; ADAM17 inh: 9.4*; HGIII-sPLA2 inh: -9; ADAM10 inh: 17; ADAM10 counter: 20; ADAM17 confirm: 11*

Results for COc1cccc(C(=O)n2ccc3ccc(-c4ccc5ccn(C(=O)c6cccc(OC)c6)c5c4)cc32)c1 ?
proKLK7 act: -9; ADAM17 inh: -1; HGIII-sPLA2 inh: -5; ADAM10 inh: -4

Results for C=CCSc1nn2c(=O)c3ccccc3nc2s1 ?
proKLK7 act: 0; ADAM17 inh: 0; NRP1-CendR mod: 0; HGIII-sPLA2 inh: 3; ADAM10 inh: -3

What do the screens show for `CCc1ccc(N2C(=O)C[C@@](C#N)(C(=O)OC)[C@H]2c2ccccc2)cc1`?
proKLK7 act: 0; ADAM17 inh: -3; HGIII-sPLA2 inh: -2; ADAM10 inh: -4

What do the screens show for `O=C(c1ccccc1)c1ccc(OCC(O)CNCc2ccc(F)cc2)cc1` (centres undefined)?
proKLK7 act: 1; ADAM17 inh: 10*; NRP1-CendR mod: 12; HGIII-sPLA2 inh: -8; ADAM10 inh: 4; ADAM10 counter: 3; ADAM17 confirm: 3

Results for COc1ccc(C2/C=C\CN(C(=O)c3ccccc3)[C@H](Cc3ccccc3)C(=O)N2Cc2ccc(F)cc2)cc1 (some centres undefined) ?
proKLK7 act: 0; ADAM17 inh: 11*; NRP1-CendR mod: -9; HGIII-sPLA2 inh: 1; ADAM10 inh: 13; ADAM10 counter: 21*; ADAM17 confirm: 11*

Results for COc1ccccc1N(Cc1ccccc1)S(=O)(=O)c1cccc(C(=O)Nc2cc(C)ccn2)c1 ?
proKLK7 act: 0; ADAM17 inh: 9.0*; NRP1-CendR mod: -3; HGIII-sPLA2 inh: -20; ADAM10 inh: 17; ADAM10 counter: 13; ADAM17 confirm: 8

What do the screens show for `CCO[C@@H]1OC(C(=O)N2CCN(Cc3ccccc3)CC2)=C[C@H](c2ccc(Br)cc2)[C@H]1CCCO`?
proKLK7 act: 0; ADAM17 inh: 10*; NRP1-CendR mod: 2; HGIII-sPLA2 inh: -47; ADAM10 inh: 19; ADAM10 counter: 4; ADAM17 confirm: 7

What do the screens show for `C=C1CC2(CC(c3ccccc3)OC(c3ccccc3)C2)OC1=O` (centres undefined)?
proKLK7 act: 0; ADAM17 inh: 9.6*; NRP1-CendR mod: 1; HGIII-sPLA2 inh: 3; ADAM10 inh: 15; ADAM10 counter: -8; ADAM17 confirm: -1

How did CC(C)Cn1c(-c2csc3ccccc23)n[nH]c1=S do in these assays?
proKLK7 act: 0; ADAM17 inh: -2; NRP1-CendR mod: 1; HGIII-sPLA2 inh: 13; ADAM10 inh: 7

How did CC(=O)Nc1ccc(S(=O)(=O)N(C)c2ccc(OCCOc3cccc(C)c3)cc2)cc1 do in these assays?
proKLK7 act: 0; ADAM17 inh: 8.7*; NRP1-CendR mod: -5; HGIII-sPLA2 inh: -30; ADAM10 inh: -3; ADAM10 counter: 26*; ADAM17 confirm: 14*

Results for COc1ccc(/C=N/NC(N)=S)cc1OC(=O)c1ccccc1 ?
proKLK7 act: 0; ADAM17 inh: 9.1*; NRP1-CendR mod: 1; HGIII-sPLA2 inh: -5; ADAM10 inh: -1; ADAM10 counter: 10; ADAM17 confirm: 8

How did C/C(C=NNC(=O)c1cc(-c2ccc(Cl)cc2)n[nH]1)=C\c1ccccc1 do in these assays?
proKLK7 act: 0; ADAM17 inh: 1; HGIII-sPLA2 inh: 5; ADAM10 inh: 2

How did O=C1c2cccc(OCC(=O)N3CCCc4ccccc43)c2CCN1Cc1ccc(Br)cc1 do in these assays?
proKLK7 act: 0; ADAM17 inh: 9.7*; NRP1-CendR mod: -7; HGIII-sPLA2 inh: -16; ADAM10 inh: 17; ADAM10 counter: 10; ADAM17 confirm: 12*

Results for COc1ccc2c(c1)CN1C(=O)N(CC(C)C)S(=O)(=O)CC21 (centres undefined) ?
proKLK7 act: 0; ADAM17 inh: -4; HGIII-sPLA2 inh: 8; ADAM10 inh: -6

What do the screens show for `CC1CCCN(CCCNS(=O)(=O)c2cc3c(cc2Br)CCN3C(=O)C2CC2)C1` (centres undefined)?
proKLK7 act: 0; ADAM17 inh: 5; HGIII-sPLA2 inh: 1; ADAM10 inh: -7

Screening data (PubChem BioAssay)
